Results published in PubChem BioAssay (Tox21).
Values joined by “and” are separate entries in the source; they are usually repeats but may differ in a detail not shown here. Equal entries are not always repeated. Inconclusive results are not listed. A call without a number means that no potency is given here. Some compounds were tested as several samples or in several runs, with calls that do not always agree. Active and inactive are the calls of the source. Unless noted, calls follow the shape of the dose curve; as a rule, active = well fitted curve in the direction sought with a large enough effect in the repeat runs; inconclusive = weak or mixed curves; inactive = no such curve, though single readings can be large; an effect the other way counts as inactive or inconclusive.

Assays:
[1] = target: Aryl hydrocarbon receptor (Homo sapiens) (UniProt P35869); experiment: qHTS assay to identify small molecule that activate the aryl hydrocarbon receptor (AhR) signaling pathway (AID 743085); also: nearly all actives have a fitted effect of over 15% in size; also: potency is read from the fitted curve at half-maximal effect;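 as to activation: HG2L7.5c1 human HepG2 liver cells with stably integrated DRE-driven firefly reporter; series mostly up to about 70 µM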
Sequence of Aryl hydrocarbon receptor (Homo sapiens) (P35869 whole entry, looked up): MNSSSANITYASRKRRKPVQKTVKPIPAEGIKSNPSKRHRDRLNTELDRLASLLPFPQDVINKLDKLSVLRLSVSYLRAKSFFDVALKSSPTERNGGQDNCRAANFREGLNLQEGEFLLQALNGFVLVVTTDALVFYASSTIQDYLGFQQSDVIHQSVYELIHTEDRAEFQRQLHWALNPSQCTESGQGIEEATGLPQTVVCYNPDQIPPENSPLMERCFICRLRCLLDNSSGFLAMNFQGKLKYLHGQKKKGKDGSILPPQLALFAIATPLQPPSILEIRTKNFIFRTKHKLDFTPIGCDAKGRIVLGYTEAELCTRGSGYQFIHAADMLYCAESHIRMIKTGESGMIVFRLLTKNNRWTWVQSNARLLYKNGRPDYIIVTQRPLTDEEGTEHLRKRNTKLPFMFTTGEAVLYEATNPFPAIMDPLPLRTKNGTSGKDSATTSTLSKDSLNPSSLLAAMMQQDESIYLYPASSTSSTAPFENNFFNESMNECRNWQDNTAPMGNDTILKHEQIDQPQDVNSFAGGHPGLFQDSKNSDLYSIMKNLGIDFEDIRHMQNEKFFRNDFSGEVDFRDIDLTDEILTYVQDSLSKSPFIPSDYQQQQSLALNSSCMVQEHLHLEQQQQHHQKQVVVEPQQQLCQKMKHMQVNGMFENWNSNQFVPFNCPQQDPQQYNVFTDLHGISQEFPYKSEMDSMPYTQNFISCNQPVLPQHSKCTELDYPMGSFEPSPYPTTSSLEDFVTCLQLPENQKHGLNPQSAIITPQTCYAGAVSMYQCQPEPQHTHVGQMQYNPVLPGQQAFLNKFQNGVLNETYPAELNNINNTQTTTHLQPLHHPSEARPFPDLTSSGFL
How it was run: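 Reporter assay in engineered HepG2 line HG2L7.5c1, whose plasmid carries twenty dioxin responsive elements upstream of firefly luciferase. Treatment lasted 24 h at 37C; ONE-Glo luminescence gauged induction.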

[2] = qHTS assay to identify small molecule that activate the aryl hydrocarbon receptor (AhR) signaling pathway - cell viability counter screen (AID 743086); also: nearly all actives have a fitted effect of over 45% in size; also: potency is read from the fitted curve at half-maximal effect
How it was run: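 HepG2-AhR-luc (HG2L7.5c1) cells, 4000/well, were preincubated 5 h at 37C, exposed to compound in qHTS format for 24 hr at 37C, then given CellTiter-Fluor for 30 min; viability was read as fluorescence in the reporter wells.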

[3] = target: Peroxisome proliferator-activated receptor gamma (Homo sapiens) (UniProt P37231); experiment: qHTS assay to identify small molecule agonists of the peroxisome proliferator-activated receptor gamma (PPARg) signaling pathway (AID 743094; active = well fitted activation curve with a large enough effect in the signal ratio in the repeat runs, not every such curve was filed as active; the % refers to the signal ratio; also: potency is read from the fitted curve at half-maximal effect)
Sequence of Peroxisome proliferator-activated receptor gamma (Homo sapiens) (P37231 whole entry, looked up): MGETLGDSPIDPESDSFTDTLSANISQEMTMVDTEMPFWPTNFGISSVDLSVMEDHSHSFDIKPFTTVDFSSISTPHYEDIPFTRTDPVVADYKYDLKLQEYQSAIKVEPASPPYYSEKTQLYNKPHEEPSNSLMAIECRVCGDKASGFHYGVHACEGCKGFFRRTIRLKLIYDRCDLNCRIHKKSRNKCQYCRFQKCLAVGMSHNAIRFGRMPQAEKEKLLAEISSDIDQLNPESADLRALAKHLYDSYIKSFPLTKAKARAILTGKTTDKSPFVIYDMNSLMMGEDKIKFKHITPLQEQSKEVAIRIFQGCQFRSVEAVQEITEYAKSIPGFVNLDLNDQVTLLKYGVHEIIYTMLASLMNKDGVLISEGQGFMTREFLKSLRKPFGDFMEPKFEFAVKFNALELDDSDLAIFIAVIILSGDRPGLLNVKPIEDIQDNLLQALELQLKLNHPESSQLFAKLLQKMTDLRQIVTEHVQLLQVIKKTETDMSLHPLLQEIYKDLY
How it was run: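 Fluorescence-based beta-lactamase readout in HEK293H PPARg UAS-bla cells after 17 h compound exposure (37C) and 1 h B/G FRET substrate incubation at room temperature.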

[4] = target: Peroxisome proliferator-activated receptor gamma (Homo sapiens) (UniProt P37231); experiment: qHTS assay to identify small molecule antagonists of the peroxisome proliferator-activated receptor gamma (PPARg) signaling pathway (AID 743191; calls by dose curve; also: series mostly up to about 63 µM; nearly all actives have a fitted effect of over 30% in size)
How it was run: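 GeneBLAzer PPARg UAS-bla HEK293H cells carrying a UAS-driven beta-lactamase reporter were plated at 3000 cells/well, preincubated 5 h at 37C, then given compound for 17 h at 37C; LiveBLAzer B/G FRET substrate was read after 1 h at room temperature.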

[5] = qHTS assay to identify small molecule agonists of the peroxisome proliferator-activated receptor delta (PPARd) signaling pathway - cell viability counter screen (AID 743211); also: nearly all actives have a fitted effect of over 55% in size; also: potency is read from the fitted curve at half-maximal effect
How it was run: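 Multiplexed format: after the 2 h room-temperature LiveBLAzer B/G FRET step, CellTiter-Glo was added to the same wells. Luminescence after 30 min gave cell viability; compound exposure was 17 h at 37C.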

[6] = qHTS assay to identify small molecule antagonists of the peroxisome proliferator-activated receptor gamma (PPARg) signaling pathway - cell viability counter screen (AID 743194); details: Potency: co-treated with 50 nM rosiglitazone unless noted; also: nearly all actives have a fitted effect of over 55% in size; also: potency is read from the fitted curve at half-maximal effect
How it was run: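 PPARg-UAS-bla HEK293H cells were plated, rested 5 h at 37 C, then treated with compounds plus rosiglitazone (50 nM final) for 17 h at 37 C; viability was then read by CellTiter-Glo luminescence after 30 min at room temperature.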

[7] = qHTS assay for small molecule agonists of the antioxidant response element (ARE) signaling pathway - cell viability counter screen (AID 743203; calls by dose curve; also: nearly all actives have a fitted effect of over 55% in size; also: potency is read from the fitted curve at half-maximal effect)
How it was run: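 Parallel cytotoxicity read-out for the ARE-bla screen: HepG2 reporter cells, 16 hrs with compounds, then CellTiter-Glo luminescence.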

[8] = qHTS assay for small molecule activators of the heat shock response signaling pathway - cell viability counter screen (AID 743209); also: nearly all actives have a fitted effect of over 50% in size; also: potency is read from the fitted curve at half-maximal effect
How it was run: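 To flag cytotoxic compounds, HSE-bla HeLa cells plated at 1500 cells/well were dosed for 5 h at 37 C, followed by the reporter FRET read and then CellTiter-Glo, with luminescence recorded 30 min after reagent addition.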

[9] = qHTS assay for small molecule agonists of the antioxidant response element (ARE) signaling pathway (AID 743202; active = well fitted activation curve with a large enough effect in the signal ratio in the repeat runs, not every such curve was filed as active; the % refers to the signal ratio)
How it was run: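 Steps: seed ARE-bla HepG2 cells (2,000/well); incubate 5 h at 37 C; add compounds by pin tool; incubate 16 h at 37 C; add FRET substrate; read fluorescence after 2 h at RT.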

[10] = qHTS assay for small molecule activators of the heat shock response signaling pathway (AID 743210; active = well fitted activation curve with a large enough effect in the signal ratio in the repeat runs, with a control signal flat, not every such curve was filed as active; the % refers to the signal ratio;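 also: HeLa cells with beta-lactamase reporter driven by heat shock elements; series mostly up to about 63 µM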)
How it was run: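 Activation of heat shock element-controlled beta-lactamase expression is measured in HeLa cells by LiveBLAzer FRET fluorescence, with compound exposure lasting 5 h at 37 C and substrate loading 2.5 h at room temperature.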

O=[N+]([O-])c1cc([N+](=O)[O-])c2ccccc2c1
Potency [1]: 16.3 µM (active)
Potency [2]: inactive

Clc1ccc(-c2ccc(Cl)c(Cl)c2Cl)c(Cl)c1Cl
Potency [1]: inactive
Potency [2]: inactive
Potency [3]: inactive
Potency [4]: inactive
Potency [5]: 20.8 µM (active)

CN(C)CCc1c[nH]c2cccc(O)c12
Potency [1]: inactive
Potency [2]: inactive
Potency [3]: inactive
Potency [4]: inactive
Potency [6]: inactive
Potency [7]: inactive
Potency [8]: inactive
Potency [5]: inactive

CC(C)(C)c1cc([N+](=O)[O-])cc(C(C)(C)C)c1O
Potency [1]: inactive
Potency [2]: inactive
Potency [3]: inactive
Potency [4]: inactive
Potency [9]: inactive
Potency [10]: inactive

CC(C)(C)OO
Potency [1]: inactive
Potency [2]: inactive
Potency [3]: inactive
Potency [4]: inactive
Potency [6]: inactive
Potency [7]: inactive
Potency [8]: inactive
Potency [5]: inactive

CC(C)OS(C)(=O)=O
Potency [1]: inactive
Potency [2]: inactive
Potency [3]: inactive
Potency [4]: inactive
Potency [6]: inactive
Potency [9]: inactive
Potency [7]: inactive
Potency [8]: inactive
Potency [10]: inactive
Potency [5]: inactive

C[C@H]1CC[C@@H]2[C@@H](C)[C@H]3[C@H](C[C@H]4[C@@H]5CC=C6CC(O[C@@H]7O[C@H](CO)[C@H](O)[C@H](O[C@@H]8O[C@H](CO)[C@@H](O)[C@H](O)[C@H]8O)[C@H]7O[C@H]7O[C@@H](C)[C@H](O)[C@@H](O)[C@H]7O)CC[C@]6(C)[C@H]5CC[C@]34C)N2C1 (some centres not stated)
Potency [1]: inactive
Potency [2]: inactive
Potency [3]: inactive
Potency [6]: 8.99 µM (active)
Potency [7]: 7.94 µM (active)
Potency [8]: 16 µM (active)

CCN(CC)c1c([N+](=O)[O-])cc(C(F)(F)F)c(N)c1[N+](=O)[O-]
Potency [1]: inactive
Potency [2]: inactive
Potency [3]: inactive
Potency [4]: inactive
Potency [6]: inactive
Potency [9]: inactive
Potency [7]: inactive
Potency [10]: inactive
Potency [5]: inactive

Cc1cc(C(F)(C(F)(F)F)C(F)(F)F)ccc1NC(=O)c1cccc(I)c1C(=O)NC(C)(C)CS(C)(=O)=O
Potency [1]: inactive
Potency [2]: inactive
Potency [3]: inactive
Potency [4]: inactive
Potency [7]: inactive
Potency [8]: inactive

CC(=O)c1cc(C(C)(C)C)cc2c1CCC2(C)C
Potency [1]: inactive
Potency [2]: inactive
Potency [3]: inactive
Potency [4]: inactive
Potency [6]: inactive
Potency [9]: inactive
Potency [7]: inactive

NNC(=O)c1ccccc1
Potency [1]: 15.8 µM (active)
Potency [2]: inactive
Potency [3]: inactive
Potency [4]: inactive
Potency [6]: inactive
Potency [9]: inactive
Potency [7]: inactive
Potency [10]: inactive
Potency [5]: inactive

CC(C)OC(=S)S
Potency [1]: inactive
Potency [2]: inactive
Potency [3]: inactive
Potency [4]: inactive
Potency [6]: inactive
Potency [7]: inactive
Potency [8]: inactive

O=[N+]([O-])c1ccc(Oc2ccc(C(F)(F)F)cc2[N+](=O)[O-])cc1
Potency [1]: 30.6 µM (active)
Potency [2]: inactive
Potency [3]: inactive
Potency [6]: inactive
Potency [7]: inactive
Potency [8]: inactive
Potency [10]: inactive
Potency [5]: inactive

CCCCN(CCCC)C(=S)[S-].CCCCN(CCCC)C(=S)[S-].[Zn+2]
Potency [1]: inactive
Potency [2]: inactive
Potency [3]: inactive and 30.9 µM (active)
Potency [6]: 5.49 µM (active)
Potency [7]: 19.3 µM (active)
Potency [8]: inactive

COc1cccc(C(=O)CCN[C@@H](C)[C@H](O)c2ccccc2)c1
Potency [1]: inactive
Potency [2]: inactive
Potency [3]: inactive
Potency [4]: inactive
Potency [6]: inactive

Clc1ccc(COC(Cn2ccnc2)c2ccc(Cl)cc2Cl)cc1 (configuration not stated)
Potency [1]: inactive
Potency [2]: 15.3 µM (active)
Potency [3]: inactive
Potency [6]: 20.4 µM (active) and 19.4 µM (active) and 29.8 µM (active)
Potency [7]: 25.5 µM (active) and 19.3 µM (active) and 33.5 µM (active)
Potency [8]: 36.3 µM (active) and 12.3 µM (active)
Potency [5]: 16.2 µM (active) and 17.3 µM (active) and 21.1 µM (active)

Clc1ccc(CSC(Cn2ccnc2)c2ccc(Cl)cc2Cl)cc1 (configuration not stated)
Potency [1]: inactive
Potency [2]: inactive
Potency [3]: inactive
Potency [6]: 29.8 µM (active)
Potency [7]: 29.8 µM (active)
Potency [8]: 29.8 µM (active)
Potency [5]: 33.5 µM (active)

COc1ccc(/C(=C/C(=O)N2CCOCC2)c2ccc(Cl)cc2)cc1OC
Potency [1]: inactive
Potency [2]: inactive
Potency [3]: inactive
Potency [6]: inactive
Potency [7]: inactive
Potency [8]: inactive
Potency [10]: inactive

CC(C)CCCCCOC(=O)c1ccccc1C(=O)OCCCCCC(C)C
Potency [1]: inactive
Potency [2]: inactive
Potency [3]: inactive
Potency [4]: inactive
Potency [6]: inactive
Potency [9]: inactive
Potency [7]: inactive
Potency [8]: inactive
Potency [10]: inactive
Potency [5]: inactive

N#CNC#N
Potency [1]: inactive
Potency [2]: inactive
Potency [3]: inactive
Potency [4]: inactive
Potency [6]: inactive
Potency [9]: inactive
Potency [7]: inactive
Potency [8]: inactive
Potency [10]: inactive
Potency [5]: inactive

N#CCCSCCC#N
Potency [1]: inactive
Potency [2]: inactive
Potency [3]: inactive
Potency [4]: inactive
Potency [9]: inactive
Potency [7]: inactive
Potency [8]: inactive
Potency [10]: inactive
Potency [5]: inactive

CCN
Potency [1]: inactive
Potency [2]: inactive
Potency [3]: inactive
Potency [4]: inactive
Potency [6]: inactive
Potency [9]: inactive
Potency [7]: inactive
Potency [5]: inactive

ClC(Cl)=C(Cl)Cl
Potency [1]: inactive
Potency [2]: inactive
Potency [3]: inactive
Potency [6]: inactive
Potency [9]: inactive
Potency [7]: inactive
Potency [10]: inactive
